High-throughput results as filed in PubChem BioAssay.
Sampled rows, rich in hits. Any-hit rate of the full collection: about 6.2%.
HCMV inh: human cytomegalovirus inhibition. HFF cells, HCMV-luciferase reporter, 72 h; active compounds read low. activity change, negative = inhibition, % at 57.5 µM. 410,000 compounds, 4.5% hits. AID 1259415; in the data active means activity change below about -60%; inconclusive means no clear call, values can overlap the other calls; inactive means above about -39%
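Two compound doses tested in HFFs infected with HCMV-luciferase, MOI 1 PFU/cell, 72 h at 37C. Lysate luminescence read with OneGlo; data normalized against buffer-only and 10uM Salinomycin inhibitor controls.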
Lassa entry inh: inhibitors of Lassa virus binding or cell entry; Lassa virus pseudotype entry inhibition, cell reporter; Potency, µM (titrated, usually from 37.9 µM), usual class: inhibitors; 300,000 compounds, 1.2% hits; AID 540256; calls by dose curve; tested in HEK293 cells; further: nearly all actives have a fitted effect of over 50% in size
FMDV antiviral: foot and mouth disease virus antiviral activity | FMDV antiviral cell-based qHTS | Potency, µM (highest dose often 57.9 µM), hits mostly inhibitors | 410,000 compounds, 1.2% hits; calls by dose curve; tested in HEK293T cells; further: read-out not given here; nearly all actives have a fitted effect of over 45% in size
MARV entry inh: inhibitors of Marburg virus binding or cell entry | Marburg virus pseudotyped entry inhibition, cell reporter | Potency, µM (titrated, usually from 37.8 µM), most hits filed as inhibitors | 300,000 compounds, 1.8% hits | AID 540276; calls by dose curve; tested in HEK293 cells
Each line names hits and unclear results; the compound was inactive in the other large screens.

COc1ccc(NC(=O)c2c(C)noc2-c2snnc2C)cc1	Lassa entry inh inconclusive, MARV entry inh 10µM
CN(C)Cc1csc(NC(=O)Nc2ccccc2Oc2ccccc2)n1	HCMV inh -75 (no result: Lassa entry inh, MARV entry inh)
Cc1cc(C)c(OCC(=O)Nc2cccc(NC(=O)c3ccco3)c2)c(Br)c1	HCMV inh -76, FMDV antiviral inconclusive, MARV entry inh inconclusive
CCOC(=O)c1[nH]c(C)c(C(=O)OCC)c1C	none (no result: Lassa entry inh, MARV entry inh)
COc1cccc(-c2cc3nc(-c4ccccc4)cc(N4CCN(C(=O)c5ccoc5)CC4)n3n2)c1	HCMV inh -104, FMDV antiviral 32µM (no result: Lassa entry inh, MARV entry inh)
CN(C)c1cccc(C(=O)NCC2Cc3cccc(-c4cncnc4)c3O2)c1 (stereo not given)	none (no result: HCMV inh, Lassa entry inh, MARV entry inh)
COc1ccc(CC(=O)Nc2cccc(-c3nnc(-c4ccc(C)cc4)o3)c2)cc1OC	HCMV inh -93, Lassa entry inh inconclusive, FMDV antiviral 4µM, MARV entry inh 9.2µM
CCOC(=O)C1(C)C=C(Nc2ccc(OC)cc2)C(=O)N1c1ccc(OC)cc1 (stereo not given)	none
COc1ccc(C=CC(=O)c2c(N)n(C)c(=O)n(C)c2=O)cc1	none (no result: Lassa entry inh, FMDV antiviral, MARV entry inh)
CCCCCS(=O)(=O)c1oc(-c2cccs2)nc1S(=O)(=O)c1ccc(C)cc1	HCMV inh -88, FMDV antiviral 28µM
COc1ccccc1NC(=O)c1sc2nc(C)c(C(=O)Nc3ccc(C)cc3C)c(-c3ccc(Br)cc3)c2c1N	none
CCCCN(C)c1ncnc2c1cnn2-c1cccc(Cl)c1	Lassa entry inh inconclusive (no result: MARV entry inh)
C=CCn1c(=O)c2ccccc2n2nnc(C(=O)OCC)c12	HCMV inh -62.5
O=C(CSc1nc2ccsc2c(=O)n1Cc1ccccc1F)NCc1ccccc1Cl	HCMV inh -90.9 (no result: MARV entry inh)
Cc1ccc(OCCOC(=O)Nc2ccccc2)cc1	HCMV inh -62
Cc1sc2ncnc(N3CCC(C(=O)N(C)CC(=O)Nc4ccc(Cl)c(C(F)(F)F)c4)CC3)c2c1C	HCMV inh inconclusive, Lassa entry inh 7.08µM, FMDV antiviral inconclusive, MARV entry inh inconclusive
COc1cc2nc(NC(=O)c3ccc(S(=O)(=O)N4CCc5ccccc54)cc3)sc2cc1OC	HCMV inh -72, FMDV antiviral inconclusive (no result: MARV entry inh)
Cc1cc(Nc2ccccc2)n(-c2nc3ccccc3[nH]2)n1	HCMV inh -86, Lassa entry inh inconclusive, MARV entry inh inconclusive
N#Cc1ccc2c(=O)n(-c3ccccc3)sc2c1	none (no result: Lassa entry inh, MARV entry inh)
O=C(Nc1nc2c(Cl)cccc2s1)c1ccc(S(=O)(=O)N2CCc3ccccc32)cc1	Lassa entry inh inconclusive, FMDV antiviral inconclusive (no result: MARV entry inh)
COC(=O)c1ccc(NC(=O)c2cn(-c3ccccc3)nc2-c2ccncc2)cc1	HCMV inh -98, FMDV antiviral inconclusive, MARV entry inh 13µM
C=CCn1c(O)c(C(CC)=Nc2ccc3c(c2)CCC3)c(=O)[nH]c1=O	Lassa entry inh 0.89µM, FMDV antiviral inconclusive
CCc1ccc(NC(=O)c2cc3c(=O)n(Cc4cccs4)ccc3nc2C)cc1	Lassa entry inh inconclusive (no result: MARV entry inh)
COc1ccc(Nc2nc(-c3cccc([N+](=O)[O-])c3)nc3ccccc23)cc1	Lassa entry inh inconclusive, FMDV antiviral 39.8µM, MARV entry inh 14.6µM
CCCCn1c2c(c(=N)c3c1CCC3)CCC2	HCMV inh -88.7, Lassa entry inh inconclusive, FMDV antiviral inconclusive, MARV entry inh inconclusive
Cc1ccc(Sc2ncccc2COC(=O)Nc2c(C)cccc2C)cc1	Lassa entry inh 2.8µM
Cc1ccc(C)n1Cc1ccccc1Cl	none
Cc1cccc(C#Cc2ccccc2)n1	HCMV inh -65, Lassa entry inh inconclusive, MARV entry inh inconclusive
Nc1nc(CN2CCN(c3ccccc3F)CC2)nc(Nc2ccc3c(c2)OCCO3)n1	FMDV antiviral 22µM
O=C(Cn1c(=O)n(Cc2ccco2)c(=O)c2sc3ccccc3c21)Nc1ccccc1C(F)(F)F	none
O=C(c1ccc2nc[nH]c2c1)N1CCN(c2ncc(C(F)(F)F)cc2Cl)CC1	HCMV inh -70, FMDV antiviral inconclusive
Nc1c(C(=O)NC2CC2)c2nc3ccccc3nc2n1-c1ccc2c(c1)OCO2	FMDV antiviral inconclusive
O=C1NC(=S)N/C1=C/c1cccnc1	HCMV inh -63.3 (no result: Lassa entry inh, MARV entry inh)
COc1ccc(Oc2nnnn2-c2ccccc2)cc1	Lassa entry inh inconclusive
CCc1ccc(OCCNC(=O)c2ccccc2SCc2ccccc2)cc1	HCMV inh -88, Lassa entry inh inconclusive, FMDV antiviral inconclusive, MARV entry inh inconclusive
Cc1ccc(C2CC(c3cccs3)=NN2C(=O)CCl)cc1 (stereo not given)	HCMV inh -101, Lassa entry inh inconclusive, FMDV antiviral 18µM, MARV entry inh inconclusive
COc1ccc(Nc2oc(-c3ccc(Cl)cc3)nc2C#N)cc1	MARV entry inh inconclusive
Cc1ccc(-n2ncc(C(=O)NCCCN3CCN(c4cccc(Cl)c4)CC3)c2-n2cccc2)cc1	FMDV antiviral inconclusive (no result: MARV entry inh)
Cc1ccccc1NC(=O)c1ccc(N/N=C/c2ccccc2O)c([N+](=O)[O-])c1	HCMV inh -84.5
CCn1c(/N=C/c2ccccc2NS(=O)(=O)c2ccc(C)cc2)nc2ccccc21	Lassa entry inh 11.2µM, MARV entry inh inconclusive (no result: HCMV inh)
COc1ccc(N2C(=O)CSC(c3ccccc3)C2=O)cc1 (stereo not given)	HCMV inh -105
COc1ccc(-c2noc(CC(=O)Nc3cc(OC)ccc3OC)n2)cc1	none (no result: MARV entry inh)
O=C(/C=C/c1ccccc1)N[C@H]1CC[C@@]23CCCN2C(=O)CCC[C@H]3[C@H]1Cc1ccccc1	none (no result: Lassa entry inh, FMDV antiviral, MARV entry inh)
COc1ccc(OC)c(C2NC(=S)NC(C)=C2C(=O)Nc2ccccn2)c1 (stereo not given)	HCMV inh -99
CN1CCN(c2ncnc3c2cnn3C)CC1	none (no result: Lassa entry inh, MARV entry inh)
CC(NC(=O)c1cccnc1)c1nnc2n1CCN(Cc1ccc(-c3ccccc3)cc1)CC2 (stereo not given)	none (no result: HCMV inh, Lassa entry inh, MARV entry inh)
O=C(CN1CCCC1)Nc1ccc(-c2nc3cc(NC(=O)CN4CCCC4)ccc3o2)cc1	HCMV inh -100, Lassa entry inh inconclusive, MARV entry inh inconclusive
N#Cc1nc(-c2ccc(OCc3ccccc3)cc2)oc1N1CCC(C(N)=O)CC1	none
COc1cccc(Cn2c(=O)c(-c3cccc(F)c3)nc3cncnc32)c1	none (no result: HCMV inh, Lassa entry inh, MARV entry inh)
CCOC(=O)N1CCN(c2ccc(S(=O)(=O)N3CCOCC3)cn2)CC1	MARV entry inh inconclusive
COc1ccc(/C=C/C(=O)CCC(=O)O)cc1	none
CN(CC(=O)Nc1ccc(F)cc1)C(=O)c1cccc(S(=O)(=O)N2CCN(c3ccc(F)cc3)CC2)c1	HCMV inh -63.3, Lassa entry inh inconclusive, FMDV antiviral inconclusive, MARV entry inh inconclusive
CN(C)CCC(=O)N1c2ccccc2Sc2ccc(C(F)(F)F)cc21	none (no result: Lassa entry inh, MARV entry inh)
CCN1CCN(c2cc(C)c3cc(NC(=O)c4cccnc4Cl)ccc3n2)CC1	MARV entry inh inconclusive
COc1cccc(CSc2nc3ccccc3cc2C=O)c1	HCMV inh -99.9, Lassa entry inh inconclusive, MARV entry inh inconclusive
Cc1ccc(C(=O)OCC(=O)N2CCOCC2)cc1	none
CCOC(=O)c1[nH]c(C)c(C(=O)c2cc(F)ccc2F)c1C	HCMV inh -86, MARV entry inh inconclusive
Cc1ccc(COC(=O)c2[nH]c3c(c2C)C(=O)CC(c2ccc(Cl)cc2)C3)cc1 (stereo not given)	FMDV antiviral inconclusive
